Experimental data as given in the supplement of paper PMC12350171.
Where a name gives a salt, the structure may show the parent alone.

System: Haemophilus parainfluenzae
Assay: growth AUC normalised to DMSO control (fraction of control); higher = less growth inhibition, active = hit call of the paper
Details: 20 µM;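 active = AUC significantly below DMSO controls by Student t-fit with adjusted P under 0.01; inactive = not significantly reduced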
Outline: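 Pathogens were passaged twice under anaerobic conditions, then inoculated into pre-reduced mGAM plates at a starting OD578 of 0.01, with compound at 20 μM and 1% DMSO, and sealed with breathable membranes. For Haemophilus parainfluenzae, the medium was supplemented with hemin and NAD. OD578 was read every hour for 24 h in three biological replicates. Growth-curve AUC was calculated by the trapezoidal rule up to the exponential-to-stationary transition and normalised to DMSO controls on the same plate.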

Structure (SMILES)	growth AUC normalised to DMSO control
CCOC(=O)c1ccc(N)cc1 [Benzocaine]	1.02 (inactive)
C[C@@H]1[C@H](O)[C@@H](C)/C=C/C=C/C=C/C=C/C=C/C=C/C=C/[C@H](O[C@@H]2O[C@H](C)[C@@H](O)[C@H](N)[C@@H]2O)C[C@@H]2O[C@](O)(C[C@@H](O)C[C@@H](O)[C@H](O)CC[C@@H](O)C[C@@H](O)CC(=O)O[C@H]1C)C[C@H](O)[C@H]2C(=O)O [Amphotericin B]	1.09 (inactive)
CCCCOc1ccc(CC(=O)NO)cc1 [Bufexamac]	1 (inactive)
O=C(O)CCNC(=O)c1ccc(/N=N/c2ccc(O)c(C(=O)O)c2)cc1 [Balsalazide disodium salt]	1.07 (inactive)
C[C@@H]1C[C@H]2[C@@H]3C[C@H](F)C4=CC(=O)C=C[C@]4(C)[C@@]3(Cl)[C@@H](O)C[C@]2(C)[C@H]1C(=O)COC(=O)C(C)(C)C [Clocortolone pivalate]	1.73 (inactive)
CCOc1nc2cccc(C(=O)O)c2n1Cc1ccc(-c2ccccc2-c2nnn[nH]2)cc1 [Candesartan]	1.05 (inactive)
CCn1nc(C(=O)O)c(=O)c2cc3c(cc21)OCO3 [Cinoxacin]	0.294 (active)
